This is part of a sample that, as a whole, favours compounds with a hit. Of some 83,000 tested, about 20% had one in any assay.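 Treatment: one concentration, 48 hours, 96-well format. Scoring: percent growth, with anything below 10 considered active.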 Values without a mark were called inactive. Active and inactive are the calls of the source.
Key:
Assay in all cases: NCI-60 one-dose screen, 48 h (100 = growth as untreated, 0 = no growth, -100 = all killed)
Conditions in all cases: 10 µM unless noted
SR leukemia = tested on: SR leukemia
RPMI-8226 leukemia = tested on: RPMI-8226 leukemia
OVCAR-8 ovarian = tested on: OVCAR-8 ovarian
OVCAR-5 ovarian = tested on: OVCAR-5 ovarian
OVCAR-4 ovarian = tested on: OVCAR-4 ovarian
SK-OV-3 ovarian = tested on: SK-OV-3 ovarian
IGROV1 ovarian = tested on: IGROV1 ovarian
OVCAR-3 ovarian = tested on: OVCAR-3 ovarian
HS 578T breast = tested on: HS 578T breast
NCI/ADR-RES ovarian = tested on: NCI/ADR-RES ovarian
T-47D breast = tested on: T-47D breast
BT-549 breast = tested on: BT-549 breast
MDA-MB-435 melanoma = tested on: MDA-MB-435 melanoma
SW-620 colon = tested on: SW-620 colon
MCF7 breast = tested on: MCF7 breast
HCT-116 colon = tested on: HCT-116 colon
HCC-2998 colon = tested on: HCC-2998 colon
KM12 colon = tested on: KM12 colon

| Compound | growth (SR leukemia) | growth (RPMI-8226 leukemia) | growth (OVCAR-8 ovarian) | growth (OVCAR-5 ovarian) | growth (OVCAR-4 ovarian) | growth (SK-OV-3 ovarian) [%] | growth (IGROV1 ovarian) | growth (OVCAR-3 ovarian) | growth (HS 578T breast) | growth (NCI/ADR-RES ovarian) | growth (T-47D breast) | growth (BT-549 breast) | growth (MDA-MB-435 melanoma) | growth (SW-620 colon) | growth (MCF7 breast) | growth (HCT-116 colon) | growth (HCC-2998 colon) | growth (KM12 colon) |
| --- | --- | --- | --- | --- | --- | --- | --- | --- | --- | --- | --- | --- | --- | --- | --- | --- | --- | --- |
| Cn1c(COC(=O)N2CCCCC2)nc2c(N3CCOCC3)nc(-c3ccccc3)nc21 | 0.966% (active) | -29.5% (active) | -6.61% (active) | -79.8% (active) | -78.4% (active) | 60.2 | -80.6% (active) | -85.3% (active) | -36.1% (active) | -8.64% (active) | -38.4% (active) | -37.7% (active) | -81.9% (active) | -69.1% (active) | -65.3% (active) | -59.3% (active) | -76.4% (active) | -73.8% (active) |
| COc1ccc2c(c1)c(CC(=O)NCCOCCOCC(=O)Nc1ccc(OC)c(C(N)=O)c1O)c(C)n2C(=O)c1ccc(Cl)cc1 | 90.2% | 96.9% | 90.3% | 112% | 93.7% | 109 | 93.9% | 103% | 105% | 91.6% | 81.3% | 81.1% | 104% | 99.4% | 94.6% | 93.9% | 93.5% | 99.4% |
| CCN(CC)CCCC(C)Nc1c2c(nc3ccc(OC)cc13)CCCC2 (stereo not drawn) | 93.6% | 100% | 105% | 90.2% | 103% | 119 | 98.1% | 102% | 93.5% | 96.8% | 113% | 101% | 103% | 103% | 91.4% | 73.6% | 103% | 106% |
| COC(=O)Nc1nc2ccc(C(=O)c3cccc(I)c3)cc2[nH]1 | -3.68% (active) | 7.16% (active) | 6.51% (active) | 28.6% | 28.3% | 30.3 | 14.9% | -5.1% (active) | 13.6% | -0.725% (active) | 63.8% | 6.76% (active) | -35.8% (active) | 21.3% | 17.6% | 9.66% (active) | 18.3% | 7.58% (active) |
| COc1ccc(C(=O)c2cc3c(N)c(C(=O)Nc4cccc(Br)c4C)sc3nc2C)cc1 | -21.4% (active) | 8.87% (active) | 1.15% (active) | 40.6% | 37.4% | 23.2 | 24.3% | -20.1% (active) | 12.4% | 0.768% (active) | 54.6% | 33.5% | -10.4% (active) | 23.4% | 17.5% | 6.78% (active) | 18.1% | 11.3% |
| CCCCCCCCCCCCCCCC(=O)OC[C@@]1(O)C[C@@]23CC[C@@H]4C(C)(C)[C@H](O)CC[C@@]4(C)[C@@H]2CC[C@H]1C3 | 98.2% | 102% | 108% | 106% | 113% | 97.1 | 117% | 107% | 100% | 106% | 98.1% | 91.5% | 108% | 110% | 97% | -67% (active) | 107% | 108% |
| CN(C)C(C(N)=O)c1ccc(Cl)cc1 (stereo not drawn) | 98.5% | 107% | 101% | 95.9% | 102% | 98.5 | 103% | 112% | 103% | 106% | 102% | 100% | 101% | 104% | 106% | 94.9% | 102% | 102% |
| COc1cnccc1-c1nc2ccc3[nH]ncc3c2c2c1CCCC2 | 8.78% (active) | 61.6% | 69.1% | 74.8% | 85.9% | 41.9 | 33.4% | 84.3% | -1.02% (active) | 64.2% | 68.4% | 43.3% | 13.2% | 28.1% | 43.5% | 23.8% | 58.4% | 21.4% |
| O=C1Nc2c(ccc(Cl)c2Cl)/C1=C/c1ccc([N+](=O)[O-])cc1 | 69.7% | 90.1% | 95.1% | 98.1% | 100% | 93.8 | 98.6% | 108% | 100% | 93.9% | 85.3% | 87.4% | 93% | 100% | 90.4% | 76.9% | 108% | 110% |
| O=C(Cc1ccc(/C=C/C(=O)c2ncc[nH]2)cc1)Nc1ccc(C(F)(F)F)cc1 | 0.627% (active) | -38.2% (active) | -2.81% (active) | 78.9% | 51.1% | 73.3 | 23.7% | 1.88% (active) | 36.1% | 60.3% | 29.2% | 44% | -1.95% (active) | -16.1% (active) | 10.3% | -58.7% (active) | 59.3% | -41.3% (active) |
| Cc1ccc2[nH]c(=O)cc(-n3nncc3COc3ccc(C=O)cc3)c2c1 | 102% | 102% | 107% | 101% | 104% | 107 | 106% | 102% | 96.7% | 109% | 97.5% | 90.8% | 103% | 99.4% | 95.6% | 108% | 109% | 106% |
| O=C(NCCc1ccccn1)OCc1nc2nc(Cl)nc(N3CCOCC3)c2[nH]1 | -23.3% (active) | -23.8% (active) | -0.399% (active) | 69.9% | 28.6% | 30.1 | 23.9% | -79.5% (active) | 16.5% | 16.6% | 33.5% | 8.16% (active) | 11.9% | -37.2% (active) | 15.6% | -71.8% (active) | 77.6% | 12.2% |
| COc1ccc(C(=O)c2cc3c(N)c(C(=O)Nc4cccc(OC)c4)sc3nc2C)cc1 | -2.44% (active) | 15.2% | 15% | 46.8% | 49.5% | 36.5 | 37.6% | 1.93% (active) | 24.6% | 4.09% (active) | 62.6% | 45.6% | -14.3% (active) | 30.1% | 23.4% | 11.1% | 19.5% | 20.9% |
| CC1(C)CN(c2cnc(C(=O)Nc3cc(F)cc4cccnc34)cn2)CCN1 | 7.28% (active) | 75.6% | 96.5% | 86.1% | 15% | 79.5 | 36.2% | 10.6% | 71.6% | 90.9% | 44.3% | 90.2% | 85.9% | 35.1% | 9.21% (active) | 11.4% | 92.2% | 91.7% |
| CC(=O)c1c[nH]c2ccc(-c3ccnc(Nc4ccc(NC(=O)c5cccc(F)c5)c(CN5CCOCC5)c4)n3)cc12 | 4.05% (active) | -25.9% (active) | 8.7% (active) | -4.49% (active) | -18.9% (active) | 17.8 | 1.06% (active) | -8.81% (active) | -20.1% (active) | 1.76% (active) | -5.6% (active) | -7.43% (active) | -6.37% (active) | 0.335% (active) | -0.0693% (active) | 2.26% (active) | 1.41% (active) | -7.43% (active) |
| CN1CCN(c2cnc(C(=O)Nc3cc(F)cc4cccnc34)cn2)CC1 | 24.5% | 49.2% | 63.8% | 62.7% | 8.94% (active) | 96.9 | 8.45% (active) | 9.25% (active) | 69.2% | 56.5% | 28.5% | 62.2% | 74.5% | 39.6% | 9.71% (active) | 9.87% (active) | 93% | 95% |

— PubChem BioAssay (NCI)
